Compound activity as filed in PubChem.
TEAD-YAP block: TEAD-YAP interaction inhibition | inhibition, % at 9.12 µM | 640,000 compounds, 1.4% hits | HEK-TIYL cells, TEAD-Gal4/YAP UAS-luciferase luminescence | AID 1259422; in the data active = inhibition above about 32%;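 note: 0% = median of test compound wells and 100% = reference inhibitor wells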
MITF inh: human MITF inhibition, primary screen; O75030; AlphaScreen MITF homodimerization, bead proximity signal; inhibition, % at 2.6 µM; 650,000 compounds, 0.91% hits; in the data active = inhibition above about 50%;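 note: 0% = vehicle wells with protein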
FBW7 activator: activators of human E3 ligase FBW7; AlphaScreen FBW7–phospho-cyclin E peptide binding, activator screen; normalized activity (activation), % at 26.1 µM; Q969H0; 650,000 compounds, 0.13% hits; AID 1259310; in the data active = normalized activity above about 1.9%;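 note: purified mutant Fbw7 with reduced substrate affinity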
Target sequence (Q969H0 whole entry, looked up): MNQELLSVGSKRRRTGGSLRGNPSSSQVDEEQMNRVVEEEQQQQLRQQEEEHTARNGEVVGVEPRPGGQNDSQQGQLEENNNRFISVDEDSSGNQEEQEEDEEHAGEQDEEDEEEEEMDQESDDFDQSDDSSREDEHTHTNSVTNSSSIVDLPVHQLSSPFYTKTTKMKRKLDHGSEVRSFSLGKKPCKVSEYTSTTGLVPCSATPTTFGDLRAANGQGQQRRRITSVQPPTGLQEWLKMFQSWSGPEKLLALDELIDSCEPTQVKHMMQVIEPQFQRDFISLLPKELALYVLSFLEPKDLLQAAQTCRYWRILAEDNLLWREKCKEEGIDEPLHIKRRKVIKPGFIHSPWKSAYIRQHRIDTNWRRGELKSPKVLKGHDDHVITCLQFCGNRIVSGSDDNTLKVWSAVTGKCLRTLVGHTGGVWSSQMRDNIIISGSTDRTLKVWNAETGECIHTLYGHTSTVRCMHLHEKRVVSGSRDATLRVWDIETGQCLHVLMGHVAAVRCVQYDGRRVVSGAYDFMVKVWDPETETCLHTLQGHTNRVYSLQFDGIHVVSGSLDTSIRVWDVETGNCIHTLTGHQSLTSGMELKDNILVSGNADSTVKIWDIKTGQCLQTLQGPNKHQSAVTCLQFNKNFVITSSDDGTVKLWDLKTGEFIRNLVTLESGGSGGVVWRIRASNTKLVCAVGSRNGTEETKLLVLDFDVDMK
GPR151 activ: activates the human receptor GPR151. AID 1508602. activation, % at 11.2 µM. Q8TDV0. PathHunter beta-arrestin GPR151 cells, luminescence. 650,000 compounds, 1% hits; in the data active = activation above about 4.9%;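 note: 0% = median of compound wells and 100% = cells with positive control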
GPR151 confirm: human GPR151 activation, confirmation screen. shares compounds with GPR151 activ. activation, % at 11.2 µM. GPR151 PathHunter beta-arrestin cells, luminescence, 90 min; % of EA-reagent control over plate median. 6,700 tested, under 10 active;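 active = mean percent activation across replicates above the confirmation screen cutoff of 4.91%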
GPR119 ag: GPR119 activation, counter-screen for GPR151 activators. shares compounds with GPR151 activ. GPR119 PathHunter beta-arrestin cells, luminescence, 90 min; 0 = compound-well median, 100 = enzyme-acceptor control. activation, % at 11.2 µM. 6,700 compounds, 0.3% hits. AID 1508611;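 active = mean percent activation in the counterscreen above 29.09%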;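 note: counterscreen on off-target GPR119 to flag nonselective hits from the GPR151 activator screen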
Active calls of the source: *; ! = not confirmed by another sample. Rows were chosen to be rich in hits. Some 3.5% of all compounds tested hit in one or more screens of this group.

What do the screens show for `Cc1cccc(C)c1NC(=O)CCC(=O)Nc1ccc(Cl)cc1C(=O)c1ccccc1`?
TEAD-YAP block: 3.3; MITF inh: 9.2; FBW7 activator: 0.1; GPR151 activ: 1.0

How did CC(Cc1cccnc1)NCc1c(C(=O)N2CCCCCCC2)nc2ccc(Cl)cn12 (stereo not given) do in these assays?
TEAD-YAP block: -9.6; MITF inh: -5.3; FBW7 activator: 0.0; GPR151 activ: 5.0*; GPR151 confirm: 0.0; GPR119 ag: -1.8

How did COc1cc(CNCCc2ccccc2)ccc1O do in these assays?
TEAD-YAP block: 0.2; MITF inh: -7.1; FBW7 activator: 0.0; GPR151 activ: 0.8

What do the screens show for `CCN1CCN(Cc2ccc(Cl)cc2)CC1`?
TEAD-YAP block: -0.6; MITF inh: 11.3; FBW7 activator: 0.0; GPR151 activ: 0.3

Results for O=C1Nc2ccc(Cl)cc2C(c2ccccc2Cl)=NC1O (stereo not given) ?
TEAD-YAP block: -18.5; MITF inh: 5.8; FBW7 activator: -0.1; GPR151 activ: 6.8*; GPR151 confirm: 1.0; GPR119 ag: -4.6

How did COc1ccc(/C=C/c2nc3ccccc3c(=O)n2-c2ccc(F)c(Cl)c2)cc1 do in these assays?
TEAD-YAP block: -9.8; MITF inh: 2.5; FBW7 activator: -0.1; GPR151 activ: 1.1

How did Cc1cc(F)ccc1NC1=NCCS1 do in these assays?
TEAD-YAP block: -6.6; MITF inh: -13.1; FBW7 activator: -0.2; GPR151 activ: 0.5

How did O=C(CCCN1CCC2(CC1)C(=O)N(Cc1cccc(F)c1)CN2c1ccccc1)c1ccc(F)cc1 do in these assays?
MITF inh: 15.9; FBW7 activator: -0.1; GPR151 activ: 6.7*; GPR151 confirm: 0.2; GPR119 ag: 1.1

What do the screens show for `Cc1c(C(=O)c2ccc3ccccc3c2)c2cccc3c2n1[C@H](CN1CCOCC1)CO3`?
MITF inh: 9.8; FBW7 activator: 0.7; GPR151 activ: 5.4*; GPR151 confirm: 1.2; GPR119 ag: -9.2

Results for CN(C)/C=C(/C=[N+](C)C)n1cc([N+](=O)[O-])cn1 ?
TEAD-YAP block: 4.4; MITF inh: 15.0; FBW7 activator: -0.2; GPR151 activ: 0.0

Results for C[C@H]1CC[C@@H]2[C@@H](C)[C@H]3[C@H](CC4[C@@H]5CC=C6CC(O[C@@H]7O[C@H](CO)C(O[C@@H]8O[C@@H](C)[C@H](O)[C@@H](O)[C@H]8O)[C@H](O)[C@H]7O[C@@H]7O[C@@H](C)[C@H](O)[C@@H](O)[C@H]7O)CC[C@]6(C)[C@H]5CC[C@@]43C)N2C1 (stereo not given in full) ?
TEAD-YAP block: -11.9; MITF inh: 11.0; FBW7 activator: 0.0; GPR151 activ: 7.2*; GPR151 confirm: 2.8; GPR119 ag: 17.7

What do the screens show for `COc1ccc(CN2CC2C(N)=O)cc1` (stereo not given)?
TEAD-YAP block: -0.8; MITF inh: 1.2; FBW7 activator: 0.1; GPR151 activ: 1.4

Results for COc1cccc(-n2c(/C=C/c3ccccc3)nc3ccccc3c2=O)c1 ?
TEAD-YAP block: 5.4; MITF inh: -0.3; FBW7 activator: 0.0; GPR151 activ: 1.3

How did CC(C(=O)N1CCC2(CC1)OCCO2)C1Sc2ccccc2NC1=O (stereo not given) do in these assays?
TEAD-YAP block: -5.7; MITF inh: -8.0; FBW7 activator: 0.0; GPR151 activ: 9.2*; GPR151 confirm: 0.5; GPR119 ag: -7.7

What do the screens show for `COCCCn1c(N)c(C(=O)OCCC(C)C)c2nc3ccccc3nc21`?
TEAD-YAP block: -5.1; MITF inh: 13.4; FBW7 activator: 0.1; GPR151 activ: -0.5

What do the screens show for `COc1ccccc1N1CCN(Cc2ccc([N+](=O)[O-])cc2)CC1`?
TEAD-YAP block: 7.5; MITF inh: 37.3; FBW7 activator: -0.1; GPR151 activ: 5.5*; GPR151 confirm: -0.9; GPR119 ag: 8.1

How did CC[C@@]1(O)C[C@H](O[C@H]2C[C@H](N(C)C)[C@H](O)[C@H](C)O2)c2c(cc3c(c2O)C(=O)c2c(O)ccc(O)c2C3=O)[C@H]1C(=O)OC do in these assays?
TEAD-YAP block: -9.0; MITF inh: 16.7; FBW7 activator: -0.2; GPR151 activ: 0.9

Results for CCCCn1c(C(=O)c2ccccc2)c(C(=O)O)c2ccccc21 ?
TEAD-YAP block: 4.1; MITF inh: -5.6; FBW7 activator: 0.0; GPR151 activ: 0.0

Results for COc1ccc(O)c(CN2CCN(Cc3cccc(Cl)c3)CC2)c1 ?
TEAD-YAP block: -5.2; MITF inh: 5.4; FBW7 activator: -0.2; GPR151 activ: 0.5

What do the screens show for `COc1ccc(C(CN(C)C)C2(O)CCCCC2)cc1` (stereo not given)?
TEAD-YAP block: 4.0; MITF inh: 3.6; FBW7 activator: -0.1; GPR151 activ: 8.7*!; GPR151 confirm: 0.4; GPR119 ag: 4.8

What do the screens show for `CCN1CCN(Cc2cccc(F)c2)CC1`?
TEAD-YAP block: 5.5; MITF inh: -1.4; FBW7 activator: -0.2; GPR151 activ: -1.7

How did CCN1CCN(Cc2ccccc2Br)CC1 do in these assays?
TEAD-YAP block: 1.8; MITF inh: -6.2; FBW7 activator: -0.2; GPR151 activ: -1.1

Results for CCN1CCN(Cc2ccccc2OC)CC1 ?
TEAD-YAP block: -3.0; MITF inh: -67.0; FBW7 activator: -0.1; GPR151 activ: 0.2

How did C=CCOC(=O)C1C2NC(=S)N(c3cccc(Cl)c3)C1(C)Oc1ccccc12 (stereo not given) do in these assays?
TEAD-YAP block: -6.7; MITF inh: -3.9; FBW7 activator: -0.3; GPR151 activ: 10.0*; GPR151 confirm: -0.1; GPR119 ag: 2.3

How did CCCCC/C=C\C/C=C\C/C=C\C/C=C\CCCC(=O)NCCO do in these assays?
MITF inh: 9.9; GPR151 activ: 7.1*; GPR151 confirm: 0.0; GPR119 ag: -8.4

How did COc1ccc(CCN(C)Cc2cc(OC)c(OC)cc2[N+](=O)[O-])cc1OC do in these assays?
TEAD-YAP block: 13.3; MITF inh: -13.8; FBW7 activator: 0.0; GPR151 activ: 8.4*; GPR151 confirm: -0.3; GPR119 ag: 1.3

What do the screens show for `CCCCCn1c(=O)c(C(=O)Nc2nnc(CC(C)C)s2)c(O)c2ccccc21`?
TEAD-YAP block: 5.1; MITF inh: -18.7; FBW7 activator: -0.1; GPR151 activ: 0.1

How did CC1=NCCc2c1[nH]c1cc(O)ccc21 do in these assays?
TEAD-YAP block: 5.9; MITF inh: -3.4; FBW7 activator: -0.2; GPR151 activ: 5.0*!; GPR151 confirm: 2.8; GPR119 ag: 0.6

What do the screens show for `CN1CCN(C(=O)C(O)(c2ccccc2)c2ccccc2)CC1`?
TEAD-YAP block: -5.2; MITF inh: -4.3; FBW7 activator: 0.1; GPR151 activ: 10.9*; GPR151 confirm: 0.0; GPR119 ag: 1.1

What do the screens show for `CN1CCN(Cc2ccccc2Br)CC1`?
TEAD-YAP block: -0.1; MITF inh: 49.8; FBW7 activator: 0.3; GPR151 activ: 5.1*; GPR151 confirm: -0.3; GPR119 ag: 2.5

How did O=c1cccc2n1CC1CC2CN(c2ncnc3[nH]ncc23)C1 (stereo not given) do in these assays?
TEAD-YAP block: 2.6; MITF inh: -2.6; FBW7 activator: 0.1; GPR151 activ: 1.8

How did CCCCCCOc1ccc(CN2CCN(CCO)CC2)cc1 do in these assays?
TEAD-YAP block: -43.9; MITF inh: 5.6; FBW7 activator: 0.1; GPR151 activ: 5.9*; GPR151 confirm: 0.5; GPR119 ag: 8.8
